# Screens deposited in PubChem BioAssay by National Center for Advancing Translational Sciences (NCATS).
# In the library only some 6% were active in any assay of this set; here they are far more common.
# Tau fluor counter: counter-screen for tau fibril formation inhibitors. tau K18 P301L Alexa594 fluorescence, heparin fibrillization. hit rate 0.93% among 280,000. Potency, µM (series often up to 57.7 µM), for inactives: at the highest dose activity change, negative = decrease; note: nearly all actives have a fitted effect of over 55% in size
#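 Human tau K18 P301L (15 uM unlabeled, 0.24 uM Alexa 594-labeled) in 100 mM sodium acetate pH 7 with 20 uM heparin, 6 hr at 37 C. ThT 30 uM added, 1 hr ambient; Alexa 594 FP and total fluorescence read at 555/632 nm.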
# Sfp PPTase inh: inhibitors of Bacillus subtilis Sfp phosphopantetheinyl transferase | hit rate 3.5% among 310,000 | AID 1490 | Q9F4F7 | Biochemical Sfp PPTase activity, qHTS | Potency, µM, inactives show largest response in the series, negative = inhibition, hits mostly inhibitors;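 note: the enzyme is Sfp with the accession as filed and its product quenches rhodamine fluorescence; 0% = enzyme reaction without inhibitor and -100% = no enzyme wells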
#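 Buffer: 50 mM Hepes-Na pH 7.6, 10 mM MgCl2, 0.01% Nonidet P-40, 0.01% BSA. Enzyme 15 nM, pre-exposed to compound 15 min; substrates then added and fluorescence change tracked over 30 min.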
# PLK1 PBD block: inhibitors of human PLK1 polo-box domain binding; P53350; Plk1 PBD binding of FITC phosphopeptide, fluorescence polarization; Potency, µM, for the others: max response, negative = inhibition, usual class: inhibitors; hit rate 2.8% among 360,000; AID 720504; note: series mostly up to about 57 µM; nearly all actives have a fitted effect of over 65% in size
# Tau fibril ThT: inhibitors of human tau fibril formation, thioflavin T binding; AID 1460; hit rate 2.1% among 270,000; P10636; Potency, µM (highest dose often 57.4 µM), without a hit: top-dose activity, negative = inhibition, hits mostly inhibitors; recombinant tau K18 P301L (four-repeat tau fragment), heparin-induced fibrillization, ThT fluorescence; note: nearly all actives have a fitted effect of over 55% in size
# Target sequence (P10636 561-689 P618L limits assumed): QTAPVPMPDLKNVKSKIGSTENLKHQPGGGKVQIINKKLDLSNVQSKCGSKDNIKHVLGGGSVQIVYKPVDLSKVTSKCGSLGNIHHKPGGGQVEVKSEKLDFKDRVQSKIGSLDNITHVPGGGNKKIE
#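 Tau K18 P301L fragment (15 uM unlabeled plus 0.24 uM Alexa 594-labeled) in 100 mM sodium acetate pH 7 with compound, fibrillization induced by 20 uM heparin for 6 hr at 37 C. Thioflavin T (30 uM) added, fluorescence read after 1 hr (ex 450, em 510 nm).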
# VDR inh: vitamin D3 receptor (human) inhibition. P11473. VDR-SRC2-3 peptide fluorescence polarization, 2 h. Potency, µM, without a hit: max response, negative = inhibition, usual class: inhibitors. hit rate 0.93% among 400,000. AID 504847
#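 VDR–SRC2-3 interaction, FP format. Cmpds 23 nl via pintool, brief spin, 2 h ambient incubation.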
# Tau FP inhib: tau fibrillization inhibition (FP). Potency, µM (titrated, usually from 57.7 µM), without a hit: top-dose activity, negative = inhibition, most hits filed as inhibitors. hit rate 0.39% among 280,000. K18 P301L tau heparin fibrillization, Alexa594 FP, 6 h. P10636; note: nearly all actives have a fitted effect of over 55% in size
#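 Human tau K18 […] P301L fragment, 15 uM unlabeled plus 0.24 uM Alexa 594-labeled tau (final), with compound and 20 uM heparin in 100 mM sodium acetate pH 7; 6 hr at 37 C, then Alexa 594 FP read.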
# An asterisk follows results filed as active; ? = inconclusive; · = not tested or not shown; [ ] = remark or other dose. Calls come from the whole dose curve; as a rule, active = well fitted curve in the direction sought with a large enough effect; inconclusive = small, poorly fitted or top-dose-only effect, or another doubt; inactive = no such curve, though single readings can be large; an effect the other way counts as inactive or inconclusive. Unless noted, % is set by controls: 0 for no effect and ±100 for the full control effect; potency is the fitted concentration of half-maximal effect.
SMILES,Tau fluor counter,Sfp PPTase inh,PLK1 PBD block,Tau fibril ThT,VDR inh,Tau FP inhib
O=C(/C=C/c1cccs1)NC(=S)NNC(=O)c1ccccc1O,?,37%,-22%,14µM*,-12%,6%
COc1ccc(OC)c(-n2c(Cn3c(-c4ccccn4)nc4ccccc43)n[nH]c2=S)c1,5%,25µM*,-23%,-8%,-22%,3%
O=S(=O)(N/N=C/c1cccnc1)c1ccc(Cl)c(Cl)c1,-17%,-1%,13µM*,?,?,-13%
COc1cc(/C=N/NC(=O)c2cccc(NC(=O)c3ccccc3C)c2)ccc1O,·,8%,-3%,·,6%,·
CC(=O)NC1=C(Nc2ccc(N(C)C)cc2)C(=O)c2ccccc2C1=O,·,-14%,-10%,·,50µM*,·
COc1ccc(OCc2nc3ccccc3n2C(C)c2ccccc2)cc1 (stereo not drawn),-16%,·,·,-18%,-22%,-11%
CSc1cccc(Nc2cc(C(=O)NCCCN(Cc3ccccc3)C(C)C)c3ccccc3n2)c1,3.5µM*[quencher],·,·,?,2%,?
CC1(C(=O)NCc2ccc3c(c2)OCO3)CCN1C(=O)CC1CCCC1 (stereo not drawn),·,·,1%,·,·,·
Brc1ccc(N=Nc2ccc3ccccc3n2)cc1,-16%,?,-3%,1.1µM*,-3%,2%
Cc1sc(-n2c(C)cc(/C=N/n3cnnc3)c2C)c(C#N)c1C,-5%,20µM*,17µM*,-15%,?,1%
COc1ccc(C(=O)/C=C/c2ccccc2)cc1,-18%,-13%,·,?,25µM*,1%
COC(=O)[C@H](CC(C)C)NC(=O)c1cc2c(cn1)[nH]c1ccccc12,·,45µM*,3.8µM*,·,?,·
CCN(CC)CCCN1C=C2C(=O)C(C)(OC(=O)CCC(=O)OC)C(=O)C(Br)=C2C=C1c1ccc(OC)cc1 (stereo not drawn),-12%[11.6 µM],-21%,?,-5%[11.5 µM],?,-7%[11.6 µM]
O=C(Nc1nc(-c2ccc(Cl)cc2)cs1)c1cccnc1,-13%,-7%,12µM*,-7%,-19%,-22%
O=C(Cc1nnc(NC(=O)c2ccccc2)s1)N/N=C/c1ccc(O)cc1,·,-40%,-6%,·,3%,·
O=c1c2ccccc2sn1-c1ccc(F)cc1,·,·,3µM*,·,16µM*,·
c1ccc(-c2csc(NC3=NCCCCC3)n2)cc1,-7%,0%,-5%,-8%,-11%,13%
CCOC(=O)N/N=C1\CC(C)CC(C)(C)C1 (stereo not drawn),-2%,17%,-11%,1%,-6%,-7%
O=C(CSc1nc2ccccc2s1)Nc1cc(C(=O)O)cc(C(=O)O)c1,-5%,56µM*,?,0%,-16%,-13%
CC(=O)N1CCc2cc(CNS(=O)(=O)c3ccc(Cl)s3)ccc21,-2%,·,·,4%,12%,-1%
N#CC1=C(N)Oc2c(oc(CO)cc2=O)C1c1ccsc1 (stereo not drawn),-7%,50µM*,-27%,-16%,-12%,-9%
Cc1ccc2nc(SCC(=O)Nc3ccc(F)c([N+](=O)[O-])c3)[nH]c2c1,28µM*[quencher],-6%,-11%,?,-16%,-9%
COc1ccc(C#Cc2cnc(Cl)c3cncnc23)cc1OC,·,·,·,·,-13%,·
CC(C)c1ccc(C(=O)N2CCCC(c3cc(C(=O)Nc4ccc5c(c4)OCO5)no3)C2)cc1 (stereo not drawn),·,·,10%,·,·,·
O=C(c1ccco1)N1C(=O)c2cccc3cccc1c23,-13%,9%,5.3µM*,-11%,-5%,-9%
Cc1ccccc1-c1nc(CS(=O)CC(=O)NC2CCCCC2)c(C)o1 (stereo not drawn),·,2%,-16%,·,-4%,·
COc1ccc(Nc2ncc(C(=O)O)c3ccccc23)cc1,-14%,12%,-2%,-17%,8%,3%
